Assay results published in PubChem BioAssay (Tox21).
“And” between values parts separate entries of the source, which are not always exact repeats. Equal entries are not always repeated. Records with an inconclusive call do not appear. A structure can be active in one record and inactive in another. The source made the active and inactive calls. The call rests on the fitted dose curve; in most records, active means well fitted activation curve with a large enough effect in the repeat runs; inconclusive means weak or mixed curves; inactive means flat fitted curve, though single readings scatter.

Experiment: A CellTox Green Cytotoxicity Assay to monitor cytotoxicity in HepG2 cells - 8 hour (AID 1224890); further: nearly all actives have a fitted effect of over 45% in size
Settings: CellTox Green fluorescence; series mostly up to 76.8 µM; cytotoxicity increase: at the top concentration
Description: National Center for Advancing Translational Sciences [NCATS]
NIH Chemical Genomics Center [NCGC]
U.S. Environmental Protection Agency [EPA]
National Institutes of Environmental Health Sciences [NIEHS]
National Toxicology Program [NTP]
Cell-based models are critical for drug discovery. Determining the natural cytotoxic effects resulting from test compounds is an essential research activity. A CellTox Green Cytotoxicity Assay to monitor cytotoxicity in real time of continues cell culture during 40 hours of the compound treatment was used to screen Tox21 10K library compounds in HepG2 cells. CellTox Green Cytotoxicity Assay is a nonlytic, homogeneous, biofluorescent method to measure cytotoxicity in cell culture after experimental manipulation. The assay system uses a proprietary asymmetric cyanine dye that is excluded from viable cells but preferentially stains the dead cell's DNA. […] Viable cells produce no appreciable increases in fluorescence. Therefore, the fluorescence signal produced by the binding interaction with dead cell DNA is proportional to cytotoxicity.
The mixture of HepG2 cell suspension and reagents were dispensed at 600cells/6 ul/well in 1536-well tissue culture treated black solid bottom plates using a Multidrop dispenser. After the assay plates were incubated at a 37 C/5% CO2 incubator for 5 hours, 23 nL of compounds dissolved in DMSO, positive and negative controls was transferred to the assay plate by a pintool work station. The plates were incubated at 37 C for 40 hours. The fluorescence intensity were measured at 0h, 8h, 16h, 24h, 32h and 40h time points using ViewLux plate reader during compound treatment.
On the % scale 0 is the no-effect control and ±100 the full control effect; potency means the concentration at half of the fitted maximal effect.

Compound | cytotoxicity increase | Potency
C=C(C)C(=O)OCCCCCCCC(C)C | -0.119% (inactive) | –
O=c1n(CCO)c(=O)n(CCO)c(=O)n1CCO | – | inactive and 38.9 µM (active)
OCCOc1ccc(OCCO)cc1 | -2.17% (inactive) | –
CC(=O)Nc1ccc(S(N)(=O)=O)cc1 | -6.64% (inactive) | –
CO[Si](CCCOCC1CO1)(OC)OC (stereo not given) | – | inactive
COc1ccc2c(c1)c(CC(=O)OCC(=O)O)c(C)n2C(=O)c1ccc(Cl)cc1 | 5.71% [at 35.3 µM] (inactive) | –
CCOC(=O)Nc1ccc(NCc2ccc(F)cc2)nc1N | 2.07% [at 35.3 µM] (inactive) | –
CCOC(=O)[C@H](CCc1ccccc1)N[C@@H](C)C(=O)N1[C@H](C(=O)O)C[C@@H]2CCC[C@@H]21 | -6.2% [at 35.3 µM] (inactive) | –
Cc1cc2c(cc1S(N)(=O)=O)S(=O)(=O)CCC2 | 1.13% [at 35.3 µM] (inactive) | –
N=C(N)c1ccccc1 | -0.341% (inactive) | –
CCC(=O)OC(C)c1ccccc1 (stereo not given) | -8.79% (inactive) | –
CCCCCCCCCCCCCC=O | 5.89% [at 6.97 µM] (inactive) | –
CC/C=C\CCOC(C)=O | 5.55% (inactive) | –
COCCc1ccc(OCC(O)CNC(C)C)cc1 (stereo not given) | – | inactive
NS(=O)(=O)c1cc(C(=O)NN2C[C@H]3[C@H]4CCC(C4)[C@H]3C2)ccc1Cl | 28.7% [at 35.3 µM] (inactive) | –
CC(C)NC(=O)NC(C)C | -4.9% (inactive) | –
N[C@@H](C(=O)N[C@@H]1C(=O)N2C(C(=O)O)=C(Cl)CS[C@H]12)c1ccccc1 | -13.7% [at 6.97 µM] (inactive) | –
CC1(C)C(O)C(C)(C)C1O (stereo not given) | 0.153% (inactive) | –
CC1(C)CO[C@@H](CC(=O)O)CN1 | -12.6% [at 35.3 µM] (inactive) | –
CCCCCCCCCCCCCCCCC | -9.99% (inactive) | –

Compound | cytotoxicity increase | Potency
O=C(CCCN1CCN(c2ccccn2)CC1)c1ccc(F)cc1 | 2.58% [at 35.3 µM] (inactive) | –
O=C(O)c1ccccc1OP(=O)(O)O | -7.23% [at 35.3 µM] (inactive) | –
NS(=O)(=O)c1ccc(C(=O)O)cc1 | -21.3% [at 35.3 µM] (inactive) | –
C[C@H]1C[C@@H](O)CC(C)(C)C1 | 23.5% (inactive) | –
FC1(F)C(F)(F)C(F)(F)C2(F)C(F)(F)C(F)(F)C(F)(F)C(F)(F)C2(F)C1(F)F (stereo not given) | -6.48% [at 35.3 µM] (inactive) | –
CCO[Si](CCC1CCC2OC2C1)(OCC)OCC (stereo not given) | -10.2% (inactive) | –
COc1ccccc1OCC(O)CN1CCN(CC(=O)Nc2c(C)cccc2C)CC1 (stereo not given) | 1.74% [at 35.3 µM] (inactive) | –
CCCN(CCC)CCc1cccc2c1CC(=O)N2 | 0.14% [at 35.3 µM] (inactive) | –
CC(C)=CCCC(C)CC(=O)O (stereo not given) | 0.818% (inactive) | –
Cc1ccc(Cl)cc1Cl | -3.43% (inactive) | –
O=C(CCCN1CCC(O)(c2cccc(C(F)(F)F)c2)CC1)c1ccc(F)cc1 | 3.72% [at 35.3 µM] (inactive) | –
O=Cc1cccc([N+](=O)[O-])c1 | -4.14% (inactive) | –
CCOC(=O)CC(C)=O | 0.864% (inactive) | –
C[C@@H]1CCN(C(=O)[C@H](CCCN=C(N)N)NS(=O)(=O)c2cccc3c2NC[C@H](C)C3)[C@@H](C(=O)O)C1 | -6.65% [at 35.3 µM] (inactive) | –
CCN(CC)CCNC(=O)c1cc(S(C)(=O)=O)ccc1OC | -5.39% [at 35.3 µM] (inactive) | –
C=CCS(=O)(=O)O | 9.47% (inactive) | –
CCSC(=O)N(CC(C)C)CC(C)C | -9.82% (inactive) | –
NC(=O)c1ccc([N+](=O)[O-])cc1 | 0.206% (inactive) | –
CC(C)(C)NCCNC(C)(C)C | 4.05% (inactive) | –
CCCCC/C=C\CCC=O | -13.9% (inactive) | –
